Unmarked numbers belong to inactive results.
Tested on: Plasmodium falciparum NF54/iGP1_RE9H ulg8 stage V gametocytes
Experiment: gametocyte viability (luciferase signal relative to DMSO control) (% of DMSO control); higher = less gametocytocidal activity, active = 50 or less
Conditions: exposure time: 72 h
In short: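 Viability was calculated relative to the mean of DMSO vehicle wells on each plate. Day-12 stage V gametocytes of line NF54/iGP1_RE9Hulg8 (~2.5% gametocytemia, 3% hematocrit, 0.5% Albumax II medium) were exposed in 96-well plates to compounds at final 10 µM or 1 µM, one well each, for 72 h at 37 °C. Luminescence was then read on an IVIS Lumina II after D-luciferin addition.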

Structure (SMILES)	gametocyte viability (concentration: 1 µM)	gametocyte viability (concentration: 10 µM)
Cn1cc(C2=C(c3cn(C4CCN(Cc5ccccn5)CC4)c4ccccc34)C(=O)NC2=O)c2ccccc21	100	109
CC(C)(C)c1cc(C=C(C#N)C#N)cc(C(C)(C)C)c1O	101	110
OC[C@H]1O[C@@H](n2cnc3cc(Cl)c(Cl)cc32)[C@H](O)[C@@H]1O [5,6-dichloro-1-β-D-ribofuranosylbenzimidazole]	112	119
Cc1ccccc1-n1c(Cn2ncc3c(N)ncnc32)nc2cccc(C)c2c1=O	94.7	104
N#C/C(=C\c1ccc(O)c(O)c1)C(N)=S	101	101
CN[C@@H]1C[C@H]2O[C@@](C)([C@@H]1OC)n1c3ccccc3c3c4c(c5c6ccccc6n2c5c31)C(=O)NC4 [Staurosporine]	110	27.1 (active)
N#CC(C#N)=Cc1ccc([N+](=O)[O-])c(O)c1	107	102
N#CC(C#N)=Cc1ccc(O)c(O)c1	99	104
COC[C@H]1OC(=O)c2coc3c2[C@@]1(C)C1=C(C3=O)[C@@H]2CCC(=O)[C@@]2(C)C[C@H]1OC(C)=O [Wortmannin]	91.8	89.3
N#CC(C#N)=Cc1cc(O)c(O)c(O)c1	104	97.9
Cc1ccccc1-n1c(Cn2cnc3c(N)ncnc32)nc2cccc(C)c2c1=O	101	96.9
CCN1CCN(C(=O)Cc2ccc(Nc3ncc(F)c(Nc4ccc(C(=O)Nc5ccccc5Cl)cc4)n3)cc2)CC1 [Aurora A Inhibitor I]	110	82.7
C/C(O)=C(\C#N)C(=O)Nc1cc(Br)ccc1Br	110	101
N#CC(C#N)=Cc1cc(O)c(O)c([N+](=O)[O-])c1	103	101
CC1=C(O)C(=O)[C@@H]2O[C@@H]2C1=O [Terreic acid]	98.4	64.8
O=c1[nH]c2ccc(Cl)cc2c(N[C@@H]2CN3CCC2CC3)c1-c1nc2ccccc2[nH]1	112	120
CC(=O)c1c(O)c(C)c(O)c(Cc2c(O)c3c(c(C(=O)/C=C/c4ccccc4)c2O)OC(C)(C)C=C3)c1O [Rottlerin]	100	96.9

— the supplement of paper PMC12297408
